Measured values: PubChem BioAssay AID1159580 (chemical genetic matrix, 2015)
Where “and” joins values, the source holds several entries; their conditions need not be identical. Equal values may be shown once. About 2,000 (36%) of roughly 5,500 compounds were called active. Another 18% or so got no clear call; they are omitted. Some of the results follow. Unmarked numbers belong to inactive results. Rule as the data show it: active = normalized growth mostly below about 0.91 (no sharp cut-off); inconclusive = no clear call, values can overlap the other calls; inactive = mostly above about 0.92.

Test: chemical genetic growth profiling, strain panel (AID 1159580);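 also: tested at 20 µM; growth read once vehicle control cultures reached saturation at 30 °C; 1 = growth at the plate median or of vehicle wells; lower values mean less growth of the strain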
Settings: S. cerevisiae deletion strains, growth OD

**Q.** Which results are given for `COc1cc(C/C=C/c2ccccc2)c(OC)cc1O`?
**A.** normalized growth (locus YAL013W, strain DEP1, active compounds read low): 0.989; normalized growth (locus YAL021C, strain ccr4, active compounds read low): 0.901 (active); normalized growth (locus YAL026C, strain drs2, active compounds read low): 0.936; normalized growth (locus YAL030W, strain snc1, active compounds read low): 0.956; normalized growth (locus YBL061C, strain skt5, active compounds read low): 0.964; normalized growth (locus YBR009C, strain hhf1, active compounds read low): 0.969; normalized growth (locus YBR021W, strain FUR4, active compounds read low): 1.04; normalized growth (locus YBR023C, strain chs3, active compounds read low): 0.95; normalized growth (locus YBR171W, strain sec66, active compounds read low): 0.962; normalized growth (locus YBR229C, strain ROT2, active compounds read low): 0.979; normalized growth (locus YBR231C, strain swc5, active compounds read low): 0.942; normalized growth (locus YBR279W, strain paf1, active compounds read low): 0.95; normalized growth (locus YCL011C, strain gbp2, active compounds read low): 0.936; normalized growth (locus YCL016C, strain dcc1, active compounds read low): 0.944; normalized growth (locus YCL029C, strain bik1, active compounds read low): 0.962; normalized growth (locus YCL061C, strain MRC1, active compounds read low): 0.967; normalized growth (locus YCL069W, strain vba3, active compounds read low): 0.98; normalized growth (locus YCR088W, strain abp1, active compounds read low): 0.958; normalized growth (locus YDL005C, strain med2, active compounds read low): 0.948; normalized growth (locus YDL035C, strain GPR1, active compounds read low): 1.04; normalized growth (locus YDL040C, strain nat1, active compounds read low): 0.973; normalized growth (locus YDL074C, strain BRE1, active compounds read low): 1.01; normalized growth (locus YDL101C, strain DUN1, active compounds read low): 0.951; normalized growth (locus YDL185W, strain tfp1, active compounds read low): 0.932; normalized growth (locus YDL192W, strain arf1, active compounds read low): 0.982; normalized growth (locus YDR001C, strain nth1, active compounds read low): 0.966; normalized growth (locus YDR069C, strain doa4, active compounds read low): 0.943; normalized growth (locus YDR101C, strain arx1, active compounds read low): 1.03; normalized growth (locus YDR137W, strain rgp1, active compounds read low): 0.939; normalized growth (locus YDR159W, strain sac3, active compounds read low): 1; normalized growth (locus YDR162C, strain NBP2, active compounds read low): 0.993; normalized growth (locus YDR195W, strain ref2): 1; normalized growth (locus YDR297W, strain sur2, active compounds read low): 0.955; normalized growth (locus YDR318W, strain mcm21, active compounds read low): 0.989; normalized growth (locus YDR334W, strain swr1, active compounds read low): 0.941; normalized growth (locus YDR335W, strain msn5, active compounds read low): 0.95; normalized growth (locus YDR388W, active compounds read low): 0.947; normalized growth (locus YDR392W, strain spt3, active compounds read low): 0.721 (active); normalized growth (locus YDR502C, strain sam2, active compounds read low): 0.964; normalized growth (locus YEL003W, strain gim4, active compounds read low): 0.959; normalized growth (locus YEL037C, strain rad23, active compounds read low): 0.958; normalized growth (locus YEL061C, strain CIN8 (second series), active compounds read low): 0.96; normalized growth (locus YEL061C, strain CIN8, active compounds read low): 0.968; normalized growth (locus YER015W, strain faa2, active compounds read low): 0.935; normalized growth (locus YER016W, strain bim1, active compounds read low): 0.961; normalized growth (locus YER110C, active compounds read low): 0.924; normalized growth (locus YER111C, strain swi4, active compounds read low): 0.978; normalized growth (locus YER155C, strain BEM2 (second series), active compounds read low): 0.915; normalized growth (locus YER155C, strain BEM2, active compounds read low): 0.96; normalized growth (locus YER167W, strain BCK2, active compounds read low): 0.968; normalized growth (locus YFR010W, strain ubp6, active compounds read low): 0.944; normalized growth (locus YGL078C, strain dbp3, active compounds read low): 0.994; normalized growth (locus YGL086W, strain mad1, active compounds read low): 0.986; normalized growth (locus YGL167C, strain pmr1, active compounds read low): 0.943; normalized growth (locus YGL173C, strain kem1, active compounds read low): 0.977; normalized growth (locus YGL227W, strain vid30, active compounds read low): 0.973; normalized growth (locus YGL240W, strain doc1, active compounds read low): 0.939; normalized growth (locus YGL248W, strain PDE1, active compounds read low): 0.967; normalized growth (locus YGL253W, strain hxk2, active compounds read low): 0.971; normalized growth (locus YGR078C, strain PAC10, active compounds read low): 0.964; normalized growth (locus YGR135W, strain pre9, active compounds read low): 0.95; normalized growth (locus YGR229C, strain SMI1, active compounds read low): 1.01; normalized growth (locus YGR252W, strain gcn5, active compounds read low): 1.1; normalized growth (locus YHR013C, strain ard1, active compounds read low): 0.926; normalized growth (locus YHR027C, strain rpn1, active compounds read low): 0.945; normalized growth (locus YHR030C, strain SLT2, active compounds read low): 0.963 and 1.06; normalized growth (locus YHR079C, strain IRE1 (second series), active compounds read low): 0.968; normalized growth (locus YHR079C, strain IRE1, active compounds read low): 1.04; normalized growth (locus YHR094C, strain hxt1, active compounds read low): 0.961; normalized growth (locus YHR129C, strain ARP1, active compounds read low): 0.966; normalized growth (locus YHR142W, strain chs7, active compounds read low): 0.919; normalized growth (locus YHR200W, strain rpn10, active compounds read low): 0.983; normalized growth (locus YIL066C, strain RNR3, active compounds read low): 0.971; normalized growth (locus YIL073C, strain SPO22, active compounds read low): 0.938; normalized growth (locus YIL125W, strain kgd1, active compounds read low): 0.979; normalized growth (locus YIR030C, strain dcg1, active compounds read low): 0.956; normalized growth (locus YJL092W, strain hpr5, active compounds read low): 0.957; normalized growth (locus YJL095W, strain BCK1 (second series), active compounds read low): 0.95; normalized growth (locus YJL095W, strain BCK1, active compounds read low): 0.935 and 1.06; normalized growth (locus YJL115W, strain asf1, active compounds read low): 0.939; normalized growth (locus YJL129C, strain trk1, active compounds read low): 0.949; normalized growth (locus YJL134W, strain LCB3, active compounds read low): 0.964; normalized growth (locus YJL154C, strain vps35, active compounds read low): 0.959; normalized growth (locus YJL164C, strain tpk1, active compounds read low): 0.929; normalized growth (locus YJL166W, strain qcr8, active compounds read low): 0.955; normalized growth (locus YJL168C, strain set2, active compounds read low): 0.965; normalized growth (locus YJL187C, strain SWE1 (second series), active compounds read low): 0.967; normalized growth (locus YJL187C, strain SWE1, active compounds read low): 0.954; normalized growth (locus YJR043C, strain POL32, active compounds read low): 1.08
